Experiment [1] has as its target Nuclear receptor subfamily 1 group I member 2 (Mus musculus) (UniProt O54915). The experiment in a line: ATG_mPXR_XSP2: Attagene TRANS-FACTORIAL Multi-Species (XSP1) HepG2 Assay for mouse Pregnane X Receptor (PXR) (AID 2283831). The essentials:
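Reporter transcripts were quantified by RT-PCR, FAM primer extension, HpaI digestion and capillary electrophoresis after 24 h of chemical exposure in transiently transfected HepG2 cells carrying chimeric receptor-GAL4 constructs; DMSO served as baseline.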

Experiment [2] has as its target zebrafish Thyroid Hormone Receptor alpha (TRa), thraa (gene 30670) (UniProt Q98867). The experiment in a line: ATG_zfTRa_XSP2: Attagene TRANS-FACTORIAL Multi-Species (XSP1) HepG2 Assay for zebrafish Thyroid Hormone Receptor alpha (TRa) (AID 2283832).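 Further: actives raise zebrafish TRa-Gal4 reporter transcript above DMSO baseline.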 An outline of the steps: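 Chimeric receptor-Gal4 activity was assessed in transfected human liver HepG2 cells 24 h after dosing, using reporter transcript levels detected by RT-PCR and capillary electrophoresis. DMSO served as baseline.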

Experiment [3] relates to zebrafish Peroxisome Proliferator-activated Receptor gamma (PPARg), gene 557037. The experiment in a line: ATG_zfPPARg_XSP2: Attagene TRANS-FACTORIAL Multi-Species (XSP2) HepG2 Assay for zebrafish Peroxisome Proliferator-activated Receptor gamma (PPARg) (AID 2283833).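 Further: actives increase reporter signal over DMSO so AC50 reflects activation.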 An outline of the steps:
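Multi-species TRANS format in HepG2, 24 h dosing; medium also contained 3 nM 6-alpha-fluorotestosterone and 1.5 nM norgestrel to stimulate androgen receptor. Zebrafish PPARg-GAL4 induced reporter mRNA was measured by RT-PCR/capillary electrophoresis.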

Experiment [4] deals with turtle Thyroid Hormone Receptor, alpha (TRa), gene 101949057. Description: ATG_trTRa_XSP2: Attagene TRANS-FACTORIAL Multi-Species (XSP1) HepG2 Assay for turtle Thyroid Hormone Receptor, alpha (TRa) (AID 2283834).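 Further: hits raise reporter mRNA over the DMSO baseline so AC50 marks activators.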 The essentials:
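Transfection of HepG2 with multiple reporter transcription units, then chemical dosing for 24 h. Total RNA was reverse-transcribed, reporter sequences PCR-amplified and FAM-labelled, then sized by capillary electrophoresis. DMSO served as baseline.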

Experiment [5] can be described thus: ATG_M_61_XSP2: Attagene TRANS-FACTORIAL Multi-Species (XSP2) HepG2 Assay for M61 Transcription Factor (Internal Marker) (AID 2283835; active means hit-call score of the fitted dose curve at least 0.9, where 1 is the maximum; inactive means score below 0.9;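 further: reporter mRNA of an internal background marker read by RT-PCR and capillary electrophoresis; active means a rise in signal above the DMSO baseline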). An outline of the steps:
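First, HepG2 cells are transfected with reporter units under GAL4-UAS control. Next, chemicals are applied for 24 h. Then total RNA is reverse-transcribed, amplified, fluorescently labelled and sized by capillary electrophoresis, with gain of signal scored against DMSO.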

Experiment [6] deals with zebrafish Thyroid Hormone Receptor beta (TRb), thrb (gene 30607) (UniProt Q9PVE4). Description: ATG_zfTRb_XSP2: Attagene TRANS-FACTORIAL Multi-Species (XSP1) HepG2 Assay for zebrafish Thyroid Hormone Receptor beta (TRb) (AID 2283836). An outline of the steps:
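Fluorescence of labelled reporter cDNA fragments, separated by capillary electrophoresis, gives mRNA induction from exogenous NR-Gal4 chimeras in transiently transfected HepG2 cells after 24 h dosing; 3 nM 6-alpha-fluorotestosterone and 1.5 nM norgestrel included in the run.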

Experiment [7] is described as follows: ATG_XTT_Cytotoxicity_XSP2: Cytotoxicity Assessment in the Attagene TRANS-FACTORIAL Multi-Species (XSP2) HepG2 Assay (AID 2283837). The essentials: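 HepG2 cells, transiently transfected with multiple reporter constructs, exposed to chemical for 24 h. Cell number assessed with XTT fluorescence read-out; loss of signal fitted relative to DMSO.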
For experiment [8], the target named is human Thyroid hormone Receptor alpha (TRa), THRA (gene 7067) (UniProt P10827). Description: ATG_hTRa_XSP2: Attagene TRANS-FACTORIAL Multi-Species (XSP2) HepG2 Assay for human Thyroid hormone Receptor alpha (TRa) (AID 2283838). An outline of the steps: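 HepG2 cells transiently transfected with multiplexed GAL4-UAS reporter units and exogenous NR-GAL4 chimeras; 24 h chemical exposure with 3 nM 6-alpha-fluorotestosterone and 1.5 nM norgestrel present. Reporter mRNA measured by RT-PCR, FAM labelling, HpaI digestion, capillary electrophoresis; gain-of-signal versus DMSO.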

Experiment [9] has as its target frog Thyroid hormone Receptor alpha (TRa), thra-a (gene 397942) (UniProt P15204). The experiment in a line: ATG_frTRa_XSP2: Attagene TRANS-FACTORIAL Multi-Species (XSP2) HepG2 Assay for frog Thyroid hormone Receptor alpha (TRa) (AID 2283839). The essentials: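 Transfect HepG2 with multiple reporter units (GAL4-UAS), dose chemical, incubate 24 h. Isolate RNA, reverse-transcribe, PCR-amplify reporter, label with 6-FAM by primer extension, digest with HpaI, run capillary electrophoresis; induction scored against DMSO.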

Experiment [10] addresses human Thyroid hormone Receptor beta (TRb), THRB (gene 7068) (UniProt P10828). The experiment in a line: ATG_hTRb_XSP2: Attagene TRANS-FACTORIAL Multi-Species (XSP2) HepG2 Assay for human Thyroid hormone Receptor beta (TRb) (AID 2283840).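 Further: actives raise reporter mRNA so potency reflects agonist-like gain of signal.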 The essentials: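 Transient transfection of human HepG2 with multi-species NR-Gal4/GAL4-UAS reporter constructs; 24 h compound treatment; RNA isolation, reverse transcription, PCR and HpaI digest; capillary electrophoresis of labeled fragments; activity fitted upward versus DMSO.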

For experiment [11], the system named is Sodium/Iodide Symporter (NIS), SLC5A5 (gene 6528). The experiment in a line: CPHEA_Stoker_NIS_Inhibition_RAIU: CPHEA's Radioactive Iodide Uptake (RAIU) Assay for Sodium/Iodide Symporter (NIS) Inhibition, Stoker and Laws Labs (AID 2283841). An outline of the steps: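 Test chemicals, six concentrations from 0.001 to 100uM in 0.5% DMSO, were co-incubated with carrier-free 125I (final 329pM) on hNIS-HEK293T-EPA monolayers in pH 7.4 HEPES-buffered HBSS. Plates stood 2 hours at room temperature, then were washed cold and counted.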

The nature of experiment [12]: CPHEA_Stoker_NIS_Cytotoxicity: Cytotoxicity Assessment for CPHEA's Radioactive Iodide Uptake (RAIU) Assay for Sodium/Iodide Symporter (NIS) Inhibition, Stoker and Laws Labs (AID 2283897). An outline of the steps: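 Viability in hNIS-HEK293T-EPA cells is scored as a drop in luciferase-detected ATP following 2-hour room-temperature exposure (0.001–100uM; triplicate wells, three cell passages), with DMSO as negative control.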

Experiment [13] can be described thus: CEETOX_H295R_11DCORT_noMTC: CeeTox H295R High-throughput Steroidogenesis Assay for 11-Deoxycortisol (11DCORT), maximum tolerated concentration (MTC) filtered results only (AID 2283911; active means hit-call score of the fitted dose curve at least 0.9, where 1 is the maximum; inactive means score below 0.9). The conditions noted are these: actives raise or lower the signal. An outline of the steps: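 Steroidogenesis was stimulated in H295R cells with 10 uM forskolin for 48 h before a 48 h chemical exposure. Secreted 11-deoxycortisol was measured by tandem mass spectrometry and fitted bidirectionally against DMSO controls.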

Experiment [14] is described as follows: CEETOX_H295R_OHPREG_noMTC: CeeTox H295R High-throughput Steroidogenesis Assay for OH-Pregnenolone (OHPREG), maximum tolerated concentration (MTC) filtered results only (AID 2283912; active means hit-call score of the fitted dose curve at least 0.9, where 1 is the maximum; inactive means score below 0.9). Particulars: actives raise or lower the signal. The essentials:
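Steroidogenesis in H295R cells (OECD 456, modified): after 48 h forskolin priming and 48 h chemical treatment, secreted 17alpha-hydroxypregnenolone is measured by HPLC-MS/MS. Activity is fitted in both directions against DMSO; concentrations are not filtered by MTT-based MTC.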

Experiment [15] can be described thus: CEETOX_H295R_OHPROG_noMTC: CeeTox H295R High-throughput Steroidogenesis Assay for OH-Progesterone (OHPROG), maximum tolerated concentration (MTC) filtered results only (AID 2283914; active means hit-call score of the fitted dose curve at least 0.9, where 1 is the maximum; inactive means score below 0.9). The conditions noted are these: actives raise or lower the signal. An outline of the steps:
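Forskolin 10 uM, 48 h prestim → test cmpd in DMSO (0.1% final), 48 h → medium MTBE extraction → LC-MS/MS quant of 17alpha-OH-progesterone. Bidirectional fit vs DMSO; no MTT-based MTC filtering.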

Experiment [16] can be described thus: CEETOX_H295R_ANDR_noMTC: CeeTox H295R High-throughput Steroidogenesis Assay for Androstenedione (ANDR), maximum tolerated concentration (MTC) filtered results only (AID 2283915; active means hit-call score of the fitted dose curve at least 0.9, where 1 is the maximum; inactive means score below 0.9). The conditions noted are these: actives raise or lower the signal. The essentials:
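H295R cells, passage 10 or below, prestimulated 48 h with 10 uM forskolin, then exposed 48 h to chemical in 0.1% DMSO. Medium androstenedione extracted with MTBE, quantified by HPLC-MS/MS; concentrations not MTC-filtered; bidirectional fit versus DMSO.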

Experiment [17] is described as follows: CEETOX_H295R_CORTISOL_noMTC: CeeTox H295R High-throughput Steroidogenesis Assay for Cortisol, maximum tolerated concentration (MTC) filtered results only (AID 2283916; active means hit-call score of the fitted dose curve at least 0.9, where 1 is the maximum; inactive means score below 0.9). The conditions noted are these: actives raise or lower the signal. The essentials:
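Cortisol secretion measured by LC-MS/MS after 48 h chemical treatment (final 0.1% DMSO) of forskolin-primed (10 uM, 48 h) H295R cells; gain or loss fitted relative to DMSO, without maximum-tolerated-concentration filtering.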

Experiment [18] can be described thus: CEETOX_H295R_CORTIC_noMTC: CeeTox H295R High-throughput Steroidogenesis Assay for Corticosterone (CORTIC), maximum tolerated concentration (MTC) filtered results only (AID 2283917; active means hit-call score of the fitted dose curve at least 0.9, where 1 is the maximum; inactive means score below 0.9). Particulars: actives raise or lower the signal. An outline of the steps:
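Following OECD 456 with minor changes, H295R cultures received 10 uM forskolin for 48 h, then test chemical at 0.1% DMSO for 48 h. Media steroids were extracted and measured by LC-MS/MS.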

Experiment [19] in a line: CEETOX_H295R_DOC_noMTC: CeeTox H295R High-throughput Steroidogenesis Assay for DOC, maximum tolerated concentration (MTC) filtered results only (AID 2283918; active means hit-call score of the fitted dose curve at least 0.9, where 1 is the maximum; inactive means score below 0.9). Particulars: actives raise or lower the signal. An outline of the steps:
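11-Deoxycorticosterone secreted by human adrenal H295R cells quantified by HPLC-MS/MS after 48 h chemical exposure (0.1% DMSO), following 48 h 10 uM forskolin prestimulation. Concentrations not filtered by MTT-derived MTC; bidirectional fitting.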

The nature of experiment [20]: CEETOX_H295R_ESTRADIOL_noMTC: CeeTox H295R High-throughput Steroidogenesis Assay for Estradiol, maximum tolerated concentration (MTC) filtered results only (AID 2283919; active means hit-call score of the fitted dose curve at least 0.9, where 1 is the maximum; inactive means score below 0.9). The conditions noted are these: actives raise or lower the signal. An outline of the steps:
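H295R human adrenal cells pre-stimulated 48 h with 10 uM forskolin, then exposed 48 h to chemical (0.1% DMSO final). Estradiol in medium measured by HPLC-MS/MS after MTBE extraction and dansyl derivatization; bidirectional fit versus DMSO, concentrations not MTT-filtered.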

Each structure is given as a SMILES string. Inconclusive results are not listed. Some compounds were tested as several samples or in several runs, with calls that do not always agree. Active and inactive are the calls of the source. How the source made its calls, unless noted: active means hit-call score of the fitted dose curve at least 0.9, where 1 is the maximum; inconclusive means response in the unintended direction; inactive means score below 0.9.

Chain of human Thyroid hormone Receptor beta (TRb), THRB (gene 7068) (P10828 whole entry, looked up, the tested form may be a part): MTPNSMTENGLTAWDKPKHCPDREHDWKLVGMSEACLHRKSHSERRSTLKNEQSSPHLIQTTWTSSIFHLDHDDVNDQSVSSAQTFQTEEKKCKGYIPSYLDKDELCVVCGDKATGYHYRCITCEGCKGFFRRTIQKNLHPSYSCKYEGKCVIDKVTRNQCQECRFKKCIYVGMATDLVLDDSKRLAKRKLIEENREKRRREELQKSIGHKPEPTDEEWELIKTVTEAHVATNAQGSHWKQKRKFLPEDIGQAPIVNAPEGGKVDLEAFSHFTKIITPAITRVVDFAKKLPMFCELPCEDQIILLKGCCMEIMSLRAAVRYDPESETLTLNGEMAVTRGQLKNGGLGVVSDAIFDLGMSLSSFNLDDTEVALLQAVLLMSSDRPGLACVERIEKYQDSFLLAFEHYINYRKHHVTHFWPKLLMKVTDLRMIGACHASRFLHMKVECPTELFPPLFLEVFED
Chain of human Thyroid hormone Receptor alpha (TRa), THRA (gene 7067) (P10827 whole entry, looked up, the tested form may be a part): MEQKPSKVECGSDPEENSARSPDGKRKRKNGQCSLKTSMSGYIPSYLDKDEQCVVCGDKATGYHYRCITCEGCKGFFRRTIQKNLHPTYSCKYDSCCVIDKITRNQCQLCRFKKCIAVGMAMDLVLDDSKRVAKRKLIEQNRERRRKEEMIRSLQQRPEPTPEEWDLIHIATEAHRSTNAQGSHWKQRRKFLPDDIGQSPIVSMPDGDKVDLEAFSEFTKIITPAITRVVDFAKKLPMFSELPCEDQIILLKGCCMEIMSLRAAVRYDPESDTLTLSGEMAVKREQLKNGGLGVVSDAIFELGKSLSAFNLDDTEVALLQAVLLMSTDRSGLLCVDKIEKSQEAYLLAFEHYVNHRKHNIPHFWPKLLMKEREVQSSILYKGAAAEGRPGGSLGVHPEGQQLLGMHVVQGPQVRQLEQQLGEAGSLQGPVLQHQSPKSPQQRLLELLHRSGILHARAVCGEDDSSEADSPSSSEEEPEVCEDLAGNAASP
Chain of zebrafish Thyroid Hormone Receptor beta (TRb), thrb (gene 30607) (Q9PVE4 whole entry, looked up, the tested form may be a part): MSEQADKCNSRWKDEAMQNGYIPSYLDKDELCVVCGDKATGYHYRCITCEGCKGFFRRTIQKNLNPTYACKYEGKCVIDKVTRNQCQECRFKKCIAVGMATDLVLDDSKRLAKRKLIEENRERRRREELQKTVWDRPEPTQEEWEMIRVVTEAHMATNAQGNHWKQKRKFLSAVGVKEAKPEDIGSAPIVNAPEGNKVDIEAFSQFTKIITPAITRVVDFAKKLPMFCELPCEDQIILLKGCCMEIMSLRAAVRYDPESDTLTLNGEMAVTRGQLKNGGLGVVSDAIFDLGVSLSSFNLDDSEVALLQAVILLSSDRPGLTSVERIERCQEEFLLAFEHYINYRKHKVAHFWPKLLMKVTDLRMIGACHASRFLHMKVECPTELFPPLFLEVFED
Chain of zebrafish Thyroid Hormone Receptor alpha (TRa), thraa (gene 30670) (Q98867 whole entry, looked up, the tested form may be a part): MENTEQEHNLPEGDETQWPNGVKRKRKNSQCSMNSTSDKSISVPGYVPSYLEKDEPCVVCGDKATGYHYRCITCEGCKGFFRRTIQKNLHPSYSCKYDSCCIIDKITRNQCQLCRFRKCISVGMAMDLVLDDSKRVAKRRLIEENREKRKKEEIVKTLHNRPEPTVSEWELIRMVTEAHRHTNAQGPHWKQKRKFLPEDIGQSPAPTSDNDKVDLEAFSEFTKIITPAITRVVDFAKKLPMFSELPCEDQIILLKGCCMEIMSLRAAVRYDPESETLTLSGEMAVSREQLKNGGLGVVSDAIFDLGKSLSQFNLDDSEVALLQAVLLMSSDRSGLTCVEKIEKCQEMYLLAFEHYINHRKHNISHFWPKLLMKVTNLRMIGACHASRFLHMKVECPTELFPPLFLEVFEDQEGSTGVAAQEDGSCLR
Chain of frog Thyroid hormone Receptor alpha (TRa), thra-a (gene 397942) (P15204 whole entry, looked up, the tested form may be a part): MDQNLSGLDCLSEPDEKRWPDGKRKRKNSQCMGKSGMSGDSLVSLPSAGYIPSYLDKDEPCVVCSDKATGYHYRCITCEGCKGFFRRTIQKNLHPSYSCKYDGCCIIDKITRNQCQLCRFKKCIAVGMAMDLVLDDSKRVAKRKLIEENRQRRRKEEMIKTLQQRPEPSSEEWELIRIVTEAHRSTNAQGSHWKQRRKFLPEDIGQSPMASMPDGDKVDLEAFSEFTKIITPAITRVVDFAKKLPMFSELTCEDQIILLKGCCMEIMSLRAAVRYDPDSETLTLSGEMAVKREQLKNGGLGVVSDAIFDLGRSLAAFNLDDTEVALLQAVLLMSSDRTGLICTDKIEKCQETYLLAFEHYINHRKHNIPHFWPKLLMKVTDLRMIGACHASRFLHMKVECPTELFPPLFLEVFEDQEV
Chain of Nuclear receptor subfamily 1 group I member 2 (Mus musculus) (O54915 whole entry, looked up, the tested form may be a part): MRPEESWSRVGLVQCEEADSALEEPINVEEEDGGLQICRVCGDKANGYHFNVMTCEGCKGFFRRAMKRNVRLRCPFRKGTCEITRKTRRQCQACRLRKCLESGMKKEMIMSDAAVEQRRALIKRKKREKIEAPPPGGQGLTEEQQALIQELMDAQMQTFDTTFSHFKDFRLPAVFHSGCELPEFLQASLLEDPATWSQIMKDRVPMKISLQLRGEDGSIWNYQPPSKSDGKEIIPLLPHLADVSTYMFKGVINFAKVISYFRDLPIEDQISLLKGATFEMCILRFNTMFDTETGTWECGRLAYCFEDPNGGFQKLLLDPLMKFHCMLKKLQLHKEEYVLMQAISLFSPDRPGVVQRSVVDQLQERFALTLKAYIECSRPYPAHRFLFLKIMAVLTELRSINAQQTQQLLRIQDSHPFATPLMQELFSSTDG

For `COc1ccc(C(=O)c2ccccc2)c(O)c1`, the concentration at half-maximal activity (AC50) in [1] is 26.7 µM (active). Also, the molecule was classed as inactive in experiment [2], in experiment [3], in experiment [4], in experiment [5], in experiment [6] and in experiment [7]. Besides, the result in [8], in [9], in experiment [10], in [11] and in experiment [12] was inactive.

Take `CCCCCCCCCC[N+](C)(CCCCCCCCCC)CCC[Si](OC)(OC)OC`: the result in experiment [11] and in [12] was inactive.

`COc1ccc(C(=O)/C(Br)=C\C(=O)O)cc1`: the AC50 is 65.2 µM (active) in experiment [13]; 14.2 µM (active) in experiment [14]; 58.3 µM (active) in experiment [15]; 39.2 µM (active) in experiment [16]; 50 µM (active) in experiment [17]; 57.8 µM (active) in [18]. In addition, the AC50 in [19] was 13.6 µM (active).

Regarding `C[N+](C)(C)CCCNS(=O)(=O)C(F)(F)C(F)(F)C(F)(F)C(F)(F)C(F)(F)C(F)(F)C(F)(F)C(F)(F)F`, the AC50 in experiment [11] was 7.09 µM (active).

With `O=C(Oc1ccccc1)c1ccccc1O`, the result in experiment [11] and in [12] was inactive.

As to `CCCCCCCOC(=O)c1ccc(O)cc1`, the result in experiment [11] and in experiment [12] was inactive.

On to `CC(C)c1ccc(O)c(C(C)C)c1`, for which the result in [11], in experiment [12], in experiment [13], in experiment [14], in experiment [15] and in experiment [17] was inactive. In addition, the result in experiment [19] and in [20] was inactive. Also, the AC50 in experiment [18] was 31.2 µM (active).

As to `O=C(OCCc1ccccc1)c1ccccc1`, the result in experiment [11] and in experiment [12] was inactive.

For the molecule `Oc1ccccc1Cc1ccccc1O`, the AC50 in [1] is 26.3 µM (active). The molecule was called inactive in [1], in experiment [2], in [3], in [4], in experiment [5] and in experiment [6]. Besides, the molecule was classed as inactive in [7], in experiment [8], in experiment [9] and in experiment [10].

For the molecule `C/C=C/C=C/CCCCCCCO`, the result in experiment [11] and in experiment [12] was inactive.

`CC(C)(C)NC(=O)[C@H]1CC[C@H]2[C@@H]3CC[C@H]4NC(=O)C=C[C@]4(C)[C@H]3CC[C@]12C`: the AC50 was 2.09 µM (active) in experiment [1] and 25.9 µM (active) in [4]. In addition, the molecule was called inactive in experiment [5].

Regarding `O=C(O)/C=C/c1ccccc1`, the outcome in [1], in [3], in experiment [6], in [7], in [8] and in [10] was inactive.

For the molecule `CO[Si](C)(C)OC`, the outcome in experiment [11] and in [12] was inactive.

Take `CCCCCCCCCCCCc1ccc(O)cc1`: the AC50 in [1] was 0.259 µM (active). The call in experiment [2], in experiment [3], in [4], in experiment [5], in experiment [6] and in experiment [10] was inactive.

In the case of `N#Cc1ccc(C2CCCc3cncn32)cc1` (configuration not stated), the call in [1], in [2], in experiment [3], in [4], in [5] and in [6] was inactive. For the same molecule, the molecule was called inactive in [7], in [9], in experiment [13] and in [14]. Also, the AC50 is 2.31 µM (active) in experiment [15], 2.52 µM (active) in [17], 1.44 µM (active) in [18] and 1.98 µM (active) in [19].
